Screening results deposited in PubChem by Broad Institute.
A selection follows.
aSyn UTR act: Activators via SNCA 5'UTR binding, MLPCN; alpha-synuclein 5'UTR reporter, activators screen; activity score, % (tested at 7.5 µM), hits read low; 7.1% of 300,000 active; AID 1814; in the data active = activity score below about -60%
* marks the source's active call; other numbers are inactive results.

SMILES | aSyn UTR act
COc1ccc2cc(CCNC(=O)c3cccs3)c(=O)[nH]c2c1 | -138*
COc1ccc(C(=O)Nc2cc(C)on2)c(OC)c1 | -141*
COc1ccc(-c2csc(/C(C#N)=C/Nc3cc4oc5ccccc5c4cc3OC)n2)cc1 | 43
Cc1ccc(NC(=O)C(=S)NCc2ccco2)cc1 | -135*
O=C(Nc1ccc2nc(-c3ccccc3)oc2c1)c1ccco1 | -227*
CCN(CC)c1ccc(C=N/C(C#N)=C(\N)C#N)cc1 | -138*
O=C(Nc1ccccc1)N(O)c1ccc(Cl)cc1 | -122*
Fc1ccc(CNc2ccccn2)cc1 | -78*
O=C(Cn1cnc2ccc(Cl)cc2c1=O)c1cccs1 | -136*
Fc1ccc(NC(=S)N2N=CCC2c2ccccc2)cc1 (stereo not given) | -101*
C/C(CC(=O)Nc1ccc(Cl)cc1C(F)(F)F)=N\NC(=O)c1cccs1 | -106*
COc1ccc(-c2csc(C)n2)cc1 | -100*
O=C(Nc1ccc(Br)cc1)c1cnc[nH]1 | -107*
COc1ccccc1N1CCN(C(=O)CSc2ncccc2-c2nc3ccccc3[nH]2)CC1 | -68*
CCOC(=O)C1(Cc2cccc(OC)c2)CCCN(C(=O)CCc2cccnc2)C1 (stereo not given) | -133*
COc1ccc(/C=N/NC(=O)c2ccoc2C)cc1CN1CCN(c2ccc(F)cc2)CC1 | -79*
Cn1nc(C(=O)Nc2nc3ccccc3[nH]2)ccc1=O | -94*
Nc1nc2ccccc2n1/N=C/c1ccc(-c2ccccc2)o1 | -191*
Cc1nnc(NC(=O)c2cc3ccccc3o2)s1 | -82*
OCc1ccccc1OCCOc1ccc(Cl)c2cccnc12 | -95*
CCN1C(=O)/C(=C2/C=Cc3ccccc3N2C)OC1=S | -200*
C/C(=N\Nc1cccc(C(=O)O)c1)c1cc2ccccc2o1 | -66*
COc1cc(-c2cc(=O)c3c(O)c(OC)c(OC)c(O)c3o2)ccc1O | 87
Cc1cccc(-n2ncc3c(NCCCN4CCCC4=O)ncnc32)c1 | -143*
O=C(Nc1nc2ccccc2s1)c1ccc(Cl)s1 | -170*
SMILES | aSyn UTR act
S=C(NCCc1ccccc1)Nc1ccc(Cl)cc1 | -135*
O=C(NNC(=O)c1cccc2ccccc12)c1ccc2c(c1)OCO2 | -94*
Fc1ccc2nc(Nc3nc4cc5c(cc4s3)OCCO5)sc2c1 | -128*
Cc1cc(C(=O)COC(=O)c2ccc(Cl)c(S(N)(=O)=O)c2)c(C)n1C1CC1 | -143*
O=C(CCS(=O)(=O)c1ccccc1)N(CCCN1CCOCC1)c1nc2ccccc2s1 | -106*
COc1ccc(C2C(=O)c3ccccc3C2=O)c(OC)c1 | -265*
CCOC(=O)Nc1nc(-c2ccc(F)cc2F)cs1 | -148*
Fc1ccccc1-c1nc2ccccc2[nH]1 | -128*
O=c1cc(N2CCN(c3ccc(F)cc3)CC2)[nH]c(=O)n1C1CCCCC1 | -107*
N=C1/C(=C/c2ccc(OCc3ccccc3F)cc2)C(=O)N=C2SC(CC(=O)N3CCOCC3)=NN12 | -93*
NS(=O)(=O)c1ccc(N/N=C/c2cn(-c3ccccc3)nc2-c2ccccc2)c([N+](=O)[O-])c1 | -121*
COc1ccc(/C=N/NC(=O)c2cccnc2)cc1COc1ccc([N+](=O)[O-])c(C)c1 | 98
COc1cc(CNc2ccc3[nH]c(=O)[nH]c3c2)ccc1OCc1ccc(C)cc1 | -118*
Cc1ccc2nc(-c3ccc(NC(=O)C(C)N4C(=O)c5ccccc5C4=O)cc3)sc2c1 (stereo not given) | -102*
O=C(Nc1cc2c(cc1Cl)OCCO2)c1ccco1 | -163*
O=C(Nc1ccc2c(c1)CCC2)c1ccc(Cl)nc1 | -156*
Cc1ccc(NC(=O)/C(C#N)=C/c2ccc(C)s2)c(C)c1 | -92*
Cc1c(N=c2c(=O)c3ccccc3c2=O)c(=O)n(-c2ccccc2)n1C | -140*
CCOC(=O)CC1COCCN1C(=O)c1ccc2oc(Cc3ccccc3)nc2c1 (stereo not given) | -132*
CSc1ccccc1NC(=O)c1cc(CC(C)C)on1 | -178*
O=C(Nc1ccc(Cl)cc1)c1csc(Cc2ccccc2)n1 | -72*
Cc1ccc(NC(=O)c2ccc3nc[nH]c3c2)c(O)c1 | -99*
Cn1c(/C=C/c2cccc([N+](=O)[O-])c2)c([N+](=O)[O-])c(=O)n(C)c1=O | -194*
O=C(CC1C(=O)NCCN1Cc1ccc(F)cc1Cl)NCc1ccon1 (stereo not given) | -68*
CCc1ccc(OCC(=O)O/N=C(\N)c2cccnc2)cc1 | -83*
SMILES | aSyn UTR act
C(=N\Nc1ncnc2ccccc12)/c1ccccc1 | -212*
Cc1ccc(S(=O)(=O)N/N=C2/CC(c3ccccc3)Oc3ccccc32)cc1[N+](=O)[O-] (stereo not given) | -106*
Cc1c(NC(=O)c2cc(-n3cnnc3)ccc2Cl)cccc1-c1nc2ccccc2s1 | -90*
CN(C)c1ccc(C(=O)N=c2sccn2C)cc1[N+](=O)[O-] | -117*
Cc1c(C(=O)O)cnc2cc(-c3ccc(Cl)cc3)nn12 | -71*
O=C(N/N=C/c1ccc(OC(=O)c2ccccc2Br)cc1)c1ccccn1 | -90*
Nc1ccc(-c2nc3ccc(-c4nc5ccccc5o4)cc3[nH]2)cc1 | -215*
Cc1ccc(NC(=O)C(=O)NC(C)C2COc3ccccc3O2)cc1 (stereo not given) | -71*
Cc1cccc(N(O)C(=O)Nc2cccc(Cl)c2)c1 | -109*
O=C(CSc1nnc(-c2ccco2)o1)N1CCCCC1 | -95*
CSc1ccccc1OCc1cc(C(=O)N(C)Cc2ccncn2)no1 | -81*
Cc1ccnc(NC(=O)CCNC(=O)c2ccccc2Cl)c1 | -103*
Oc1ccc(/C=N/N2CCCCC2)c(O)c1 | -93*
O=[N+]([O-])c1cc(O)c2ncccc2c1 | 70
CC(/C=N\NC(=O)CN1CCN(Cc2ccccc2)CC1)=C\c1ccco1 | -94*
O=C(O)c1cccc(N/N=C/C2=C(Cl)c3cc(Cl)ccc3SC2)c1 | -103*
CCCOc1ccc(-c2nc(-c3ccc(N)cc3)cs2)cc1 | -123*
CNC(=O)c1ccc(NC(=O)/C=C/c2cccc(F)c2)cc1 | -98*
COc1cc(NC(=O)c2ccccc2Cl)ccc1NC(=O)c1ccco1 | -195*
O=C(N/N=C/c1cc(Br)cs1)c1ccc2c(c1)OCCO2 | -344*
O=S(=O)(Nc1nc2ccccc2nc1N1CCc2ccccc2C1)c1ccc(Cl)cc1 | 86
CCOC(=O)c1c(N/N=C/c2cccnc2)n[nH]c1C | -157*
O=C(NCCSc1ccccc1)c1ccccc1 | -191*
CC(=O)n1cc(N(C(=O)CCl)c2ccc(C)cc2)c2ccccc21 | 89
Cc1cc(C(=O)Nc2ccccn2)no1 | -104*
SMILES | aSyn UTR act
S=C(Nc1ccccc1)Nc1ccc(OCc2ccc(Cl)cc2Cl)cc1 | 96
CN(c1cccc(NC(=O)COc2ccc(Cl)cc2Cl)c1)S(C)(=O)=O | -131*
O=C(Nc1csc(Cl)c1)c1ccccc1 | -161*
Cc1ccc(NC(=O)CSC2=C(C#N)C(c3ccco3)CC(=O)N2)cc1 (stereo not given) | -148*
COc1ccc(NC(=O)c2ccc(Oc3ncccn3)cc2)cc1 | -84*
Cc1ccc(C2=NN(S(C)(=O)=O)C(c3cccs3)C2)cc1 (stereo not given) | -146*
O=C(Cn1sc2ccccc2c1=O)NC12CC3CC(CC(C3)C1)C2 | -92*
Oc1ccc(N=C/C=C/c2cccc(Br)c2)cc1-c1nc2ccccc2s1 | -99*
O=C(Nc1sc2c(c1C(=O)O)CCCCC2)c1ccco1 | -96*
Cc1ccc(N=Cc2ccc(N(C)C)cc2)cc1C | -123*
Cc1cccc(NC(=O)c2ccc3c(c2)CCN3S(C)(=O)=O)c1 | -203*
Fc1ccc(-c2nc(-c3cccs3)no2)cc1 | -134*
CCS(=O)(=O)c1ncc(Cl)c(C(=O)Nc2ccc(S(=O)(=O)N(C)c3ccccc3)cc2)n1 | 78
Cc1nc(SCC(=O)N2CCc3ccccc32)n[nH]1 | -68*
O=C(N/N=C1\CCCc2ccccc21)c1ccc([N+](=O)[O-])cc1 | -82*
